According to paper PMC4336329 (PLoS ONE, 2015):
In all, about 310,000 compounds went through this assay and about 14,000 (4.5%) showed an effect of 50% or more. The effect is printed as a negative number. Shown is part of a subset that was picked to be rich in strong results.

biological target: human ether-à-go-go-related gene (hERG) potassium channel (human, UniProt Q12809); assay: primary screen, population patch clamp on CHO cells stably expressing hERG; higher = less effect of the substance
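Note: peak tail current of the secondary pulse compared with the same well before compound.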

Sequence of human ether-à-go-go-related gene (hERG) potassium channel (Q12809 whole entry, looked up): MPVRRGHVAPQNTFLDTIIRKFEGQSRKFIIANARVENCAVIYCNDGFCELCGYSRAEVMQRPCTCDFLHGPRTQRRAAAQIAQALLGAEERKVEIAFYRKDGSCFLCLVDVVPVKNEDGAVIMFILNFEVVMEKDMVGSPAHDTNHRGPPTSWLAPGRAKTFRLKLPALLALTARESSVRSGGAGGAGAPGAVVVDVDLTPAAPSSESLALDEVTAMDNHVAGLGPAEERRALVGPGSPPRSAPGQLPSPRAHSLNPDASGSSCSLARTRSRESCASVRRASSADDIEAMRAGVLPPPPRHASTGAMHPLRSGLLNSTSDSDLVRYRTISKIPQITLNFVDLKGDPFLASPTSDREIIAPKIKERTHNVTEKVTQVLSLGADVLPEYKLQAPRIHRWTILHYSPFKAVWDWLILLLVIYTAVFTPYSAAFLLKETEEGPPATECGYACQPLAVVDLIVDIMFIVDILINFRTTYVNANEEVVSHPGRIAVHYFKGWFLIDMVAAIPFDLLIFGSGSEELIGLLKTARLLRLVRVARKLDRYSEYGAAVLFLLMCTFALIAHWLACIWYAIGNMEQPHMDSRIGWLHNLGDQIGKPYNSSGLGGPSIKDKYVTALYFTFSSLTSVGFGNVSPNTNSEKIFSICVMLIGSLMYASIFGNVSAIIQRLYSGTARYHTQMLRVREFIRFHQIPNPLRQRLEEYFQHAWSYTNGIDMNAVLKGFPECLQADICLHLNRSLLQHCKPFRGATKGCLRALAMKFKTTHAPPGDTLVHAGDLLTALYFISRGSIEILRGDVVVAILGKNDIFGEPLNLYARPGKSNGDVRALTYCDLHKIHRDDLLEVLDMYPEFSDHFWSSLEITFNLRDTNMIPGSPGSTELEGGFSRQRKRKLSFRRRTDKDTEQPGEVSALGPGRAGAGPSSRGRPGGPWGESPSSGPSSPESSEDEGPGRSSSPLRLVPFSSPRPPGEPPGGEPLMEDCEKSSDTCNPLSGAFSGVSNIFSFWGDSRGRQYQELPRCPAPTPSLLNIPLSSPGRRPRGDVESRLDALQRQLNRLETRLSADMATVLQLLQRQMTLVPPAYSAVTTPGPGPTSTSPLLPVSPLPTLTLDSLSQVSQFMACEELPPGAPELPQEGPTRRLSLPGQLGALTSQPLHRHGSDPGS

| Compound | hERG current change (%, negative = inhibition) at 10uM |
| --- | --- |
| c1ccc(-c2cnnn2-c2ccccc2)cc1 | 12.7% |
| Cc1cccc(CCN2C(N(C)C)=NC[C@@H]2C)c1 | -7.74% |
| O=C(NCC(=O)N1CCC(Cc2ccccc2)CC1)c1ccc(Cl)cc1 | -23.3% |
| O=C1NC(=O)/C(=C\c2ccc(Sc3ccc(Cl)cc3)o2)N1 | 2.37% |
| CCOC(=O)C1=C(SCC(=O)Nc2ccccc2)NC(=O)C(C#N)C12CCCCC2 (centres unmarked) | -5.43% |
| CC(=O)Nc1ccc(CN2CCC(CO)(CCOc3ccccc3)CC2)cc1 | -69.9% |
| CCc1ccc2nc3nc(C)cc(C)c3c(N)c2c1 | 1.12% |
| Cc1cc(C)nc(N(C#N)Cc2ccccc2Cl)n1 | 4.48% |
| Fc1ccc(N=c2ssnc2Cl)c(F)c1 | 22.1% |
| COc1ccc(CCN(C)C2CCCN(C(=O)Cn3cnnn3)C2)cc1OC (centres unmarked) | 10.2% |
| Cc1ccc(S(=O)(=O)N(C)CC(=O)N(CC(C)C)C2CCS(=O)(=O)C2)cc1 (centres unmarked) | -2.85% |
| CCOC(=O)c1ccc(Nc2cc(C)nc(C)c2C(=O)OCC)cc1.Cl | -62.6% |
| CCCNC(=O)C(Cc1cccc(C#N)c1)NC(=O)c1cccc([N+](=O)[O-])c1 (centres unmarked) | -10.2% |
| C(=C\c1ccccc1)/CSc1nnc(-c2cnccn2)n1Cc1ccco1 | -73.4% |
| CCOc1cccc(CN(CC)CC2CCCN(CCc3cccc(OC)c3)C2)c1O (centres unmarked) | -66.7% |
| CC(=O)N1c2ccc(S(=O)(=O)N3CCCC(C(=O)N4CCCCC4)C3)cc2CC1C (centres unmarked) | 19.2% |
| Cn1c(N)c(C(=O)COC(=O)CCCOc2ccc(Cl)cc2Cl)c(=O)n(C)c1=O | -12.2% |
| CC(C)Oc1ccc(C(CC(=O)NCCCN(C)C)c2ccc(F)cc2)cc1 (centres unmarked) | -57.1% |
| COc1cc(NC(=O)CN(c2ccc(C)cc2)S(=O)(=O)c2c(C)noc2C)cc(OC)c1 | 16.3% |
| O=S(=O)(c1cccs1)N1CCN(Cc2ccccc2)CC1 | -14% |
| CC(C)n1c(SCC(=O)N2CCN(C)CC2)nc2c1c(=O)n(C)c(=O)n2C | 2.15% |
| COc1ccc(C)cc1NC(=O)COC(=O)C1CC1 | 6.16% |

| Compound | hERG current change (%, negative = inhibition) at 10uM |
| --- | --- |
| CCN(CC(=O)Nc1ccccc1OC)CC(=O)Nc1ccccc1C(F)(F)F | -5.29% |
| CC(Sc1nc(O)c(-c2ccccc2)c(=O)[nH]1)C(=O)Nc1ccc(Cl)cc1 (centres unmarked) | 26.9% |
| O=C(Nc1ccccc1N1CCN(C(=O)c2ccc(Cl)cc2)CC1)c1cc2ccccc2o1 | -2.33% |
| CC(C)CC[n+]1ccccc1/C=C/c1ccc(N(C)C)cc1.[I-] | -71.3% |
| Cc1ccc2c(CN3CCN(S(=O)(=O)c4ccccc4C(F)(F)F)CC3)cc(=O)oc2c1C | -5.49% |
| Cn1cnc2c1c(=O)n(Cc1cccc(F)c1)c(=O)n2C | 12% |
| Cc1ccc(OCC(=O)N2CCN(c3nnc(-c4ccccc4)c4ccccc34)CC2)cc1 | -61.5% |
| O=C(NCc1ccc(F)cc1)c1ccc(CS(=O)Cc2ccccc2Cl)o1 (centres unmarked) | -37.3% |
| CC[C@@H]1[C@H]2CCCC(=O)N3CC[C@@H](C[C@@H]1Nc1ccccc1)[C@@H]23 | -3.88% |
| CCOC(=O)C[C@H]1c2ccccc2S(=O)(=O)N1C1CC1 | 5.78% |
| CN1CCN(/N=C/c2c(O)n(Cc3ccc(F)cc3)c(=O)[nH]c2=O)CC1 | 0.78% |
| O=C(COc1ccc(-n2ccnc2)cc1)Nc1cccc(F)c1 | -54.6% |
| CCOC(=O)c1ccc(NC(=O)CCc2nnc3ccc(N4CCCC4)nn23)cc1 | 5.84% |
| CC1CCCC(C)N1CCCNC(=O)C1CCCN(c2ncnc3c2nc2n3CCCCC2)C1 (centres unmarked) | 8.21% |
| O=C(c1nc2ccccn2c1CNCCCn1cccn1)N1CCCC1 | -12.1% |
| O=C(CN1CCN(Cc2ccc3c(c2)OCO3)CC1)c1c[nH]c2ccccc12 | -63.5% |
| O=C(CSc1nnc(-c2cccnc2)n1Cc1ccco1)c1ccc2ccccc2c1 | -45.6% |
| COCCN(C(=O)CC1C(=O)NCCN1Cc1ccc(-c2ccccc2)cc1)C(C)C (centres unmarked) | 1% |
| Cc1nnc(Nc2ccc(Cl)cc2)n(N)c1=O | 8.16% |
| CC#CC(=O)NC1CCCN(C2Cc3ccccc3C2)C1 (centres unmarked) | -18.7% |
| CC(=O)N1CCc2cc(S(=O)(=O)NC(CC(C)C)C(=O)N3CCc4ccccc4C3)ccc21 (centres unmarked) | -26.8% |
| Cc1c(CC(=O)NCCCO)c(=O)oc2cc3c(cc12)CCC(C)(C)O3 | 17.6% |

| Compound | hERG current change (%, negative = inhibition) at 10uM |
| --- | --- |
| COc1cc2c(cc1OC)C(COc1ccccc1OC)N(C(C)=O)CC2 (centres unmarked) | 14.8% |
| CCCCN1C(Nc2ccccc2)=NC[C@@H]1CC(C)C | -34.5% |
| CSc1cccc(NC(=S)N2CCC(N(C)C3CCCCC3C)CC2)c1 (centres unmarked) | -58.2% |
| COC(=O)CSc1nnc(-c2ccco2)n1-c1ccc(C)cc1 | -24.2% |
| CC1CC(C(F)(F)F)n2ncc(C(=O)O)c2N1 (centres unmarked) | 11.5% |
| CNC(=O)CSc1nccn1Cc1ccc(Cl)cc1 | -64.9% |
| Cl.OC(CNCc1ccncc1)c1ccccc1 (centres unmarked) | 6.97% |
| COc1ccc(N2CCN(S(=O)(=O)c3ccc4c(c3)NC(=O)CC(=O)N4)CC2)cc1 | 13.2% |
| COc1ccc(CCC(C)N2CCC(Oc3ccc(C(=O)N4CCCC4)cc3)CC2)cc1 (centres unmarked) | -65.4% |
| Cc1nnc(SCC(=O)Nc2nsc(-c3ccc(Cl)cc3)n2)s1 | 0.522% |
| CC(/C=N/Nc1nc2ccccc2[nH]1)=C\c1ccccc1 | -41.8% |
| CC1CCC2CCCCC2N1C(=O)c1cc([N+](=O)[O-])cc([N+](=O)[O-])c1 (centres unmarked) | 2.18% |
| O=C(CCCCCn1c(=S)[nH]c2ccc(N3CCOCC3)cc2c1=O)NCc1ccccc1Cl | 4.65% |
| CCN(Cc1ccc(NC(C)=O)cc1)CC1CCCN(CCc2cccc(OC)c2)C1 (centres unmarked) | -30.3% |
| Cc1c(C(=O)N2CCCCC2)c(S(=O)(=O)N(C)Cc2ccccc2)c(C)n1C | 2.66% |
| Cc1ccc(NC(=O)CNCc2ccccn2)cc1S(=O)(=O)N(C)C | 20.9% |
| O=C(c1nc2ccccn2c1CNCCCn1ncc2ccccc21)N1CCCC1 | -37.7% |
| CCCNc1nc2c(c(=O)n(C)c(=O)n2C)n1Cc1ccc(F)cc1 | -12.8% |
| COc1ccc2c(c1)C=C(CN1CCN(C(C)C)C(CCO)C1)CO2 (centres unmarked) | 5.68% |
| COc1ccc(NC(=O)CSc2nnc(Cc3cccn3C)n2-c2ccc(F)cc2)cc1 | -21.7% |
| Cc1cccc(NC(=O)C2CCCN2/C=C/C(=O)C(F)(F)F)c1C (centres unmarked) | 4.61% |
| CC(=O)c1cc(CN2CCC(C(=O)Nc3cccc(-c4cscn4)c3)CC2)cs1 | -30.5% |

| Compound | hERG current change (%, negative = inhibition) at 10uM |
| --- | --- |
| CC(=O)Nc1nc(C)c(Oc2ccc(Cl)cc2Cl)c(=O)[nH]1 | 10.5% |
| Cc1cc(C)n(CCNC(=O)C2CCC(=O)N(Cc3ccc(Cl)cc3)C2)n1 (centres unmarked) | 15.2% |
| COc1cc(NC(=O)CN2C3CCC2CC(O)(c2cccnc2)C3)cc(OC)c1 (centres unmarked) | -60.9% |
| CCCCNC(=S)N(C)/N=C/c1ccc(OCc2ccc(C(=O)OC)cc2)c(OC)c1 | 11.8% |
| O=C1C=C(NCc2ccc(Cl)cc2)CC(c2ccco2)C1 (centres unmarked) | -82.2% |
| O=C(/C=C/c1ccccc1)NCC1(c2ccccc2)CCOCC1 | -9.11% |
| Cc1cc(Cl)c(S(=O)(=O)N2CCN(c3ccccn3)CC2)cc1OCC(=O)NC1CCCCC1 | -56.9% |
| Cc1nnc(SCC(=O)NC2CCCCC2)s1 | 10.7% |
| COc1ccc(C)cc1-n1nnnc1SCC1CCCCO1 (centres unmarked) | -14.8% |
| O=C(NC1CCCCC1)C(c1ccccc1)N1CCOCC1 (centres unmarked) | 9.63% |
| CC(=O)Nc1ccc(S(=O)(=O)N2CCN(c3ncccn3)CC2)cc1 | 6.13% |
| O=C(c1ccccc1)c1cccc(NC(=O)C2CC2)c1 | 0.476% |
| O=C(NCc1cccnc1)c1ccc(-c2cc3ccccc3oc2=O)cc1 | 4.65% |
| COCC(=O)Nc1cccc(-c2ccc3nncn3n2)c1 | 9.97% |
| CN(CC(=O)NCc1ccc(F)cc1)S(=O)(=O)c1cccc2nsnc12 | -21.1% |
| COc1ccc(N2Cc3ccccc3C2=O)cc1 | 16.2% |
| CCCc1cc(C(=O)Nc2sc3c(c2C(=O)OCC)CCCC3)no1 | 6.07% |
| CCC1Oc2ccc(C)cc2N(CC(=O)NCc2cccc(OC)c2)C1=O (centres unmarked) | -8.94% |
| Cc1ccc(S(=O)(=O)N2CCC3(CC2)CC(=O)c2ccccc2O3)cc1 | -25.7% |
| O=C(Cn1nnc2ccccc21)c1ccc(Cl)cc1 | -4.9% |
